Source: PubChem (Broad Institute)
The list is a sample of the results.
aSyn 5UTR act: Activators working through SNCA 5'UTR binding (MLPCN); AID 1814; hit rate 7.1% among 300,000; activity score, % (tested at 7.5 µM), hits read low; alpha-synuclein 5'UTR reporter, activators screen; in the data active = activity score below about -60%
Numbers stand for hits; n = inactive.

SMILES	aSyn 5UTR act
COc1cc2ccccc2cc1C(=O)NC(=S)Nc1cccc(C(=O)O)c1	-91.4
Cc1nc2ccccc2c(=O)n1/N=C/c1cn(-c2ccccc2)nc1-c1cccs1	-67
COc1ccc(/C=N/Nc2nc3ccccc3[nH]2)c(OC)c1OC	-108.5
Cc1cccnc1NC(=S)NC(=O)c1oc2ccccc2c1C	-226
COc1cccc2sc(N(CCCN(C)C)C(=O)c3ccc(S(=O)(=O)N4CCc5ccccc5C4)cc3)nc12	n
O=C(Oc1ccc(-c2cnc3ccccc3n2)cc1)c1cc([N+](=O)[O-])ccc1Cl	-176
Cc1cc(C)c2sc(NC(=O)c3ccc([N+](=O)[O-])o3)nc2c1	-110
Cc1ccc(-c2csc3nc(C)n(N)c(=O)c23)o1	-130.2
O=C(Nc1ccc2c(c1)OCCO2)c1ccc(Cl)c(Cl)c1	-130.9
O=C(NC1=NCCS1)c1sc2ccccc2c1Cl	-166.2
S=C(Nc1cc(Cl)cc(Cl)c1)NC1CCN(Cc2ccccc2)CC1	n
O=C(COC(=O)c1ccccc1Cl)NCCC1=CCCCC1	-79.4
COc1ncnc2sc(-c3ccccc3)cc12	-168
CCc1nnc(NC(=O)c2ccc(-c3ccccc3F)o2)s1	-65.0
COc1ccc(C(=O)Nc2cc3c(cc2Cl)OCCCO3)cc1	-148
Cc1ccc(N=Nc2c(N)n[nH]c2N)cc1	-93.1
O=C(NCc1ccccn1)Nc1ccc(Cl)cc1Cl	-97.0
CCn1cc([N+](=O)[O-])c(C(=O)Nc2ccc3c(c2)OCCO3)n1	-69.5
COc1ccc(/C=N/NC(=O)c2nc(-c3ccccc3)n(-c3ccccc3)n2)c(O)c1	n
COc1ccccc1Nc1nc(-c2sc(NC(=O)c3cccc(Cl)c3)nc2C)cs1	-85.5
O=C(NCc1ccc(F)cc1)Nc1ccc(Cl)cc1	-65
CN(C)c1ccc(CNc2nc3ccccc3s2)cc1	n
O=C(O)c1ccc(Nc2nc(-c3cccnc3)cs2)cc1	-88
CN(C)S(=O)(=O)c1ccc(C(=O)Nc2nc(-c3cc4ccccc4o3)cs2)cc1	-137
CC(=O)n1cc(N(C(=O)CCl)c2ccc(Cl)cc2)c2ccccc21	n
SMILES	aSyn 5UTR act
CCc1ccccc1NC(=S)N=Nc1c(O)n(C)c2ccc(S(=O)(=O)N3CCOCC3)cc12	n
NC(=O)c1ccsc1NC(=O)c1ccc(S(=O)(=O)N2CCCCC2)cc1	-96
O=C(Nc1cccc(F)c1)c1ccc2c(c1)OCCO2	-110.7
CCNC(=O)NC(=O)COc1ccccc1C#N	-89
O=C(Nc1nc2c(F)cc(F)cc2s1)c1ccc([N+](=O)[O-])o1	-69
O=C1/C(=C/C=C/c2ccco2)SC(=S)N1c1ccc(O)cc1	-78
CCCC(=O)Nc1ccc(C(=O)N/N=C/c2ccc([N+](=O)[O-])o2)cc1	n
O=C(Cc1cccs1)Nc1cccc(-c2nc3cc4ccccc4cc3[nH]2)c1	-92
CCN(CC)CCCNC(=S)N1CCN(c2nc(-c3ccc(F)cc3)cs2)CC1	n
O=C(O)c1cccc(Nc2nc(-c3cc4ccccc4oc3=O)cs2)c1	-98.1
NC(=O)c1cccnc1Nc1cccc([N+](=O)[O-])c1	-109
Oc1[nH]c2ccccc2c1C=Nc1ccc2c(c1)OCO2	-285.3
S=C(Nc1ccccc1)Nc1ccc2cn[nH]c2c1	-75
Clc1ccc2oc(-c3ccccc3)nc2c1	-151.2
COc1ccccc1C(=O)Nc1cccc2cccnc12	-81
O=[N+]([O-])c1cccc(-c2ccc(/C=N/Nc3nc(N4CCCCC4)nc(N4CCCCC4)n3)o2)c1	n
CC(/C=C/c1ccccc1)=N/NC(=O)c1cnccn1	-120
Cc1c(C(=O)OC2CCC(C)CC2)[nH]c2c1C(=O)CCC2 (configuration not stated)	-78.8
Cc1ccc(-n2nnc(-c3cccnc3Cl)n2)cc1	-78.1
COc1cc2c(cc1OC)CN(c1ccc(C(F)(F)F)cn1)CC2	-157
CC(=O)c1c(C)[nH]c(C(=O)Nc2ccc3c(c2)OCCO3)c1C	-144
O=C(CN1C(=O)c2ccccc2S1(=O)=O)c1ccc(O)c(O)c1	n
O=C(Nc1ccc(Cl)c(Cl)c1)N1CC=CCC1	-121.6
Cc1cccc(NC(=O)c2onc3c2CCCC3)n1	n
CCOC(=O)N/N=C/c1ccccc1F	-135
SMILES	aSyn 5UTR act
O=C1N=C(N2CCCCC2)S/C1=C\c1ccc(Br)cc1	-128
COc1ccc2oc(=Nc3cc(F)ccc3F)c(C(N)=O)cc2c1	-176.0
Oc1ccc2ccccc2c1N=Nc1ccccn1	n
COc1ccc(Nc2nc(N)nc(CSC(=S)N3CCCCC3)n2)cc1	-62.4
O=C(O)Cn1cc(/C=c2/sc3nc4ccccc4n3c2=O)c2ccccc21	-162
c1ccc(CSc2nnnn2-c2ccc3c(c2)OCCO3)nc1	-70.7
COc1ccc(/C=C2\SC(=O)N(CCC(=O)N(C)C3CCS(=O)(=O)C3)C2=O)cc1 (configuration not stated)	-84
CCCCOc1ncnc2c1[nH]c1ccc(C)cc12	-93
CCC1CCCCN1C(=O)c1ccc([N+](=O)[O-])o1 (configuration not stated)	-78.7
COc1ccc(/C=C/C(=O)c2cc(F)ccc2OC(=O)c2ccccc2C)cc1OC	n
C#CCN1C(=O)S/C(=C/c2cc(C)n(CC)c2C)C1=O	-193.2
Cc1ccccc1C(=O)NC(CC(C)C)C(=O)OCc1cc(=O)n2cc(Br)ccc2n1 (configuration not stated)	-72.8
CC(C)c1ccc(CNc2ccc3c(c2)ncn3C)cc1	-206
Cc1ccc(NC(=O)OCCNC(=O)OC(C)C)cc1	-72.8
O=C(NCCc1ccccc1)C(=O)Nc1ccc2c(c1)OCCO2	-137
O=C(NCC(=O)N1CCCCC1)c1ccc(Cl)cc1Cl	-117.0
COc1cccc2cc(-c3ccnc(=S)[nH]3)oc12	-74
COc1ccc(C(=O)Nc2cccc3c2CCCC3)cc1	-131.7
c1ccc(CSc2ncn(-c3ccccc3)n2)cc1	-138
COc1ccc(C(=O)Nc2ccc(SC(F)F)cc2)cc1	-160
COc1cc(NC(=O)C/C(C)=N/NC(=O)c2cccs2)c(OC)cc1Cl	-152.8
O=C1/C(=C\Nc2ccc(OC(F)(F)F)cc2)CCN1c1ncccn1	-201
O=C(/C=C/c1cccc(Cl)c1)NCCc1ccccc1	-67
COc1ccc(N=Cc2sc(O)c3ccccc23)cc1	-274.0
Cc1ccc(CSc2ncnc3c2cnn3-c2ccccc2)cc1	-137
SMILES	aSyn 5UTR act
CCCC(=O)Nc1sc(C(=O)Nc2cccc(N)c2)c(C)c1C(=O)OC	-84
CC(=O)c1c(C)[nH]c(C(=O)OCc2ccccc2)c1C	-145
O=C(NCc1ccccc1)c1cc(-c2cccc(O)c2)on1	-66
O=C(c1cnn(-c2nc3ccccc3s2)c1)c1ccccc1O	-117.3
COc1cc2nc(Nc3cccc(F)c3)nc(N)c2cc1OC	-93
CCn1c(C)cc(/C=C2/SC(=O)N(C(C)C(=O)OC)C2=O)c1C (configuration not stated)	-156.1
COc1ccc2oc(=O)c(-c3nnc(NCc4ccco4)s3)cc2c1	-252.9
CCN(CC)C(=O)C(=O)Nc1ccc(F)c(Cl)c1	-130.9
CC(=O)N(C)C1=C(N2CCOCC2)C(=O)c2ccccc2C1=O	n
COc1cc(C(=S)N2CCCC2)ccc1OCc1ccc(C)cc1	-116
Cc1ccc(S(=O)(=O)[N-]c2nc3ccccc3nc2-n2cc[n+](Cc3ccccc3)c2)cc1	-97
O=C(Cn1cc(SCc2cccc(Cl)c2)c2ccccc21)N1CCOCC1	-153
Cn1c(SCc2ccccc2[N+](=O)[O-])nnc1-c1cccnc1	-68
Cc1nn(-c2ccccc2)c(N)c1-c1ccccc1	-72
COc1ccc(NC(=O)c2ccc(OC(F)F)cc2)cc1Cl	-167
